# Compound activity as filed in PubChem BioAssay.
# BAZ2B inh – qHTS Assay for Inhibitors of BAZ2B; Potency, µM (titrated, usually from 114 µM), inactives show top-dose activity change, negative = inhibition, actives largely listed as inhibitors; AlphaScreen BAZ2B-H3K14Ac peptide displacement; actives 4.4% (n = 360,000); Bromodomain adjacent to zinc finger domain protein 2B (Homo sapiens), Q9UIF8; AID 504333, 2011; further: on the % scale 0 is the no-effect control and ±100 the full control effect; nearly all actives have a fitted effect of over 60% in size
#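 Complex of BAZ2B and biotin-H3K14Ac (50 nM apiece) forms over 30 min at RT, then faces library compounds up to 110 uM for another 30 min; AlphaScreen beads added, 20 min dark incubation, luminescence read.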
# PLK1 PBD block – qHTS for Inhibitors of PLK1-PDB (polo-like kinase 1 - polo-box domain): Primary Screen. Serine/threonine-protein kinase PLK1 (Homo sapiens), P53350. Plk1 PBD binding of FITC phosphopeptide, fluorescence polarization. Potency, µM, inactives show max response, negative = inhibition, most hits filed as inhibitors. actives 2.8% (n = 360,000). AID 720504, 2013; further: series mostly up to about 57 µM; on the % scale 0 is the no-effect control and ±100 the full control effect; nearly all actives have a fitted effect of over 65% in size
# G9a inh – qHTS Assay for Inhibitors of Histone Lysine Methyltransferase G9a | G9a H3K9 monomethylation, AlphaScreen, 2 h | Histone-lysine N-methyltransferase EHMT2 (Homo sapiens), Q96KQ7 | Potency, µM (doses to about 102 µM), without a hit: top-dose activity, negative = inhibition, actives largely listed as inhibitors | actives 8.8% (n = 350,000) | AID 504332, 2011; further: on the % scale 0 is the no-effect control and ±100 the full control effect; nearly all actives have a fitted effect of over 75% in size
#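 AlphaScreen read-out: biotin-H3K9 peptide (500 nM) methylation by 20 nM enzyme with 20 uM SAM, 2 h at room temperature after 15 min compound preincubation; anti-monomethyl H3K9 antibody plus donor/acceptor beads, 10 min dark.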
# HP1b binding inh – HTS for Inhibitors of HP1-beta Chromodomain Interactions with Methylated Histone Tails; AlphaScreen HP1-beta / biotin-H3K9me3 peptide binding; Potency, µM (highest dose often 114 µM), without a hit: at the highest dose activity change, negative = inhibition, actives largely listed as inhibitors; actives 0.56% (n = 390,000); AID 540317, 2011; further: nearly all actives have a fitted effect of over 70% in size
#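 HP1-beta protein (50 nM final) preincubated 30 min at room temperature with biotinylated H3(1-18)K9me3 peptide (50 nM) in PBS pH 7.4, 0.01% Tween-20, then compound added for 30 min. AlphaScreen streptavidin donor/nickel chelate acceptor beads (10 ug/mL final), 30 min dark, luminescence read.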
# JMJD2A Tudor – qHTS Assay for Inhibitors of JMJD2A-Tudor Domain | Lysine-specific demethylase 4A (Homo sapiens), O75164 | AlphaScreen JMJD2A-Tudor / H3K4me3 peptide binding | Potency, µM (series often up to 114 µM), without a hit: top-dose activity change, negative = inhibition, usual class: inhibitors | actives 4.4% (n = 390,000) | AID 504339, 2011; further: on the % scale 0 is the no-effect control and ±100 the full control effect; nearly all actives have a fitted effect of over 50% in size
# Target sequence (O75164 whole entry, looked up, the tested form may be a part): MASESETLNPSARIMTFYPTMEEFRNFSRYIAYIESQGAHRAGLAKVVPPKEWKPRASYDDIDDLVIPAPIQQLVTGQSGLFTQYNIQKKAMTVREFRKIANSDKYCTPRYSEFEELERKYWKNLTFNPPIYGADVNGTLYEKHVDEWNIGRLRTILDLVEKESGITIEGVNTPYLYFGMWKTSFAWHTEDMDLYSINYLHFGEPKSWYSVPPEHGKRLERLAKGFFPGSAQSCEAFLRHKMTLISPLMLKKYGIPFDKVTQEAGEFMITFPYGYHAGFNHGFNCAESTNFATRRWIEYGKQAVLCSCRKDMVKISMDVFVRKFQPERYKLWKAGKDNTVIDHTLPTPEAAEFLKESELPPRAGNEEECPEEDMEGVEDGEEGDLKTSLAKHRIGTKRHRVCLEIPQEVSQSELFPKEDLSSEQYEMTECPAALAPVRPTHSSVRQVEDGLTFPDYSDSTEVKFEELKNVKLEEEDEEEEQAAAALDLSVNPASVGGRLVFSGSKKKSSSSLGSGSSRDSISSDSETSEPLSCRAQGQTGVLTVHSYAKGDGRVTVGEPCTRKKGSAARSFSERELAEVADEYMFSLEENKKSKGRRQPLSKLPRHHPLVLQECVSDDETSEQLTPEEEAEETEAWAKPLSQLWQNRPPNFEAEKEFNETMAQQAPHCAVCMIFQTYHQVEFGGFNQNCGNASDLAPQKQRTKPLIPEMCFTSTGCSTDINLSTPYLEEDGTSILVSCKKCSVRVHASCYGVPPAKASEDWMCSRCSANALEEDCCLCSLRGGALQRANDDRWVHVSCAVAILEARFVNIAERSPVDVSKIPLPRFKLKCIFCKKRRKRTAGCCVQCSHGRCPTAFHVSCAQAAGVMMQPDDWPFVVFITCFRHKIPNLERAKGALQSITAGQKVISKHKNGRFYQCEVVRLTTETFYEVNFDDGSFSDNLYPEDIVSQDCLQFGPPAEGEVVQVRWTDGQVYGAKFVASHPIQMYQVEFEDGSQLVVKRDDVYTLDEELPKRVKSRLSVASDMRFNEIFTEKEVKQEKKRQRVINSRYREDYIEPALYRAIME
# Sfp inh – qHTS Assay for Inhibitors of Bacillus subtilis Sfp phosphopantetheinyl transferase (PPTase) | Potency, µM, without a hit: largest response in the series, negative = inhibition, usual class: inhibitors | actives 3.5% (n = 310,000) | AID 1490, 2009 | Biochemical Sfp PPTase activity, qHTS | 4'-phosphopantetheinyl transferase ffp (Bacillus subtilis), Q9F4F7;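 further: the enzyme is Sfp with the accession as filed and its product quenches rhodamine fluorescence; 0% = enzyme reaction without inhibitor and -100% = no enzyme wells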
#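 Compounds were incubated with enzyme (final 15 nM) for 15 min at room temperature before substrate addition started the reaction. Fluorescence at 525 nm excitation, 598 nm emission was recorded immediately and after 30 minutes.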
# Active calls of the source: *; u = inconclusive; x = no result given; [ ] = dose if it differs, or a comment. Most compounds without a hit are left out; they make up all but 12% or so of the library. The call rests on the fitted dose curve; in most records, active means well fitted curve in the direction sought with a large enough effect; inconclusive means small, poorly fitted or top-dose-only effect, or another doubt; inactive means no such curve, though single readings can be large; an effect the other way counts as inactive or inconclusive. Potency means the concentration at half of the fitted maximal effect.
SMILES,BAZ2B inh,PLK1 PBD block,G9a inh,HP1b binding inh,JMJD2A Tudor,Sfp inh
COc1ccc(-c2cc(=O)c3c(OC)c(OC)c(OC)cc3o2)cc1OC,x,x,x,x,x,2%
O=C(N/N=C/c1ccc(Cl)cc1Cl)c1ccncc1,u,-9%,x,25%,-16%,u
CCNC(=O)c1nc[nH]c1C(=O)NCC,-6%,-4%,-18%[59 µM],0%,40µM*,5%
COc1cc2c(cc1NC(=O)CN1CCN(S(=O)(=O)c3ccccc3F)CC1)oc1ccccc12,6%,3.4µM*,6%,-7%,-34%[11.4 µM],-8%
COc1cccc(Cn2c(=O)c(-c3cccs3)nc3cnc(N4CCNCC4)nc32)c1,x,x,12%[0.501 µM],x,x,18µM*
COc1cc(CSc2ncc(CO)n2Cc2ccc(C)cc2)cc(OC)c1,u,x,-33%[59 µM],-15%[57 µM],u,x
Cc1nn2c(=O)[nH]cnc2c1Cl,x,-2%,x,x,x,x
C/C(=N\N=C(/N)SC1CC(=O)N(c2ccc(Cl)cc2)C1=O)c1cccs1 (stereo unspecified),u,-15%,40µM*,14%,u,13%
Cc1cc(C)c2oc(-c3ccc(C)c(NC(=S)NC(=O)/C=C/c4ccco4)c3)nc2c1,-30%,-17%,-44%[59 µM],6%,-29%,40µM*
Cc1ccc(NC2=CC(=O)c3sc(C)nc3C2=O)cc1,x,x,x,x,x,-11%
O=C(CN(Cc1ccccc1)C1=NCCS1)c1ccc(Cl)cc1,0%,u,45µM*,62%,16%,-8%
CCC1=NN2C(=N)/C(=C/c3ccc(OS(=O)(=O)c4ccccc4)cc3)C(=O)N=C2S1,-5%,u,x,5%,-31%,-9%
COc1ccc(C(C#N)N2CCC(c3ccccc3)=N2)cc1OC (stereo unspecified),-3%,-12%,18µM*,39%,-15%,13%
NC(=O)C1CCN(c2nc3ccccc3nc2NS(=O)(=O)c2ccc(Br)cc2)CC1,x,-27%,x,0%,-16%,x
CCOc1ccc(-n2nnnc2SCC(=O)Nc2ccc(NC(C)=O)cc2)cc1,-4%,2%,-3%,49%,4%,13%
COc1ccc(OC)c(C2/C(=C(/O)c3cnn(-c4ccccc4)c3C)C(=O)C(=O)N2CCN(C)C)c1 (stereo unspecified),50µM*,-2%,u,25%,-4%,0%
Cc1occc1-c1nnc(SCC(=O)N(C)c2ccccc2)n1C,11%,1%,14%[2.33 µM],31%,0%,x
CC(C)(C)Nc1cccccc1=O,-3%,-16%,45µM*,42%,-9%[11.4 µM],-21%
OCC(CO)(CO)N=Cc1c(O)ccc2ccccc12,x,4.2µM*,1.4µM*,7%,u,-2%
O=C(Nc1ccccc1)N(CCCN1CCOCC1)Cc1cccs1,12%,3%,11%,23%,-19%,16%
C/C(CS(=O)(=O)c1ccc(Cl)cc1)=N/NC(N)=S,-10%,4%,-4%,66%,-8%,79µM*
COc1cc(/C=C2/C(=N)N3C(=NC2=O)SN=C3S(C)(=O)=O)ccc1OS(=O)(=O)c1ccc(C)cc1,u,27µM*,u,-17%,56µM*,-12%
COc1ccc(CNC(=O)CN2C(=O)COc3ccc(S(=O)(=O)N4CCC(C)CC4)cc32)cc1,-11%,30µM*,17%[59 µM],10%,-23%,19%
CCOC(=O)c1c(-c2ccc(C)cc2)csc1NC(=O)c1cc2ccccc2oc1=O,40µM*,6%,3%[0.501 µM],15%,-5%,u
